We go through 42 compounds from PubChem BioAssay AID2544 (Sanford-Burnham Center for Chemical Genomics, 2010).

Among all 330,000 compounds or so, about 390 (0.12%) were called active. This is one part of a sample in which actives are shown more often than they occur.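 Rule for the calls: active = inhibition reaching a set limit with compound at 10 µM in the primary screen (cut at about 35% in these data); inactive = the rest.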

The target of this assay is Intestinal-type alkaline phosphatase (Homo sapiens) (UniProt P09923). Briefly: human IAP inhibitors, primary screen, biochemical, luminescence, uHTS (AID 2544).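 Note: plate controls were DMSO wells with enzyme for no effect and no-enzyme buffer wells for full effect.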 The following applies: purified IAP, CDP-Star luminescence, 30 min; at 10 µM; hits give high values.
Intestinal-type alkaline phosphatase (Homo sapiens), sequence (P09923 whole entry, looked up): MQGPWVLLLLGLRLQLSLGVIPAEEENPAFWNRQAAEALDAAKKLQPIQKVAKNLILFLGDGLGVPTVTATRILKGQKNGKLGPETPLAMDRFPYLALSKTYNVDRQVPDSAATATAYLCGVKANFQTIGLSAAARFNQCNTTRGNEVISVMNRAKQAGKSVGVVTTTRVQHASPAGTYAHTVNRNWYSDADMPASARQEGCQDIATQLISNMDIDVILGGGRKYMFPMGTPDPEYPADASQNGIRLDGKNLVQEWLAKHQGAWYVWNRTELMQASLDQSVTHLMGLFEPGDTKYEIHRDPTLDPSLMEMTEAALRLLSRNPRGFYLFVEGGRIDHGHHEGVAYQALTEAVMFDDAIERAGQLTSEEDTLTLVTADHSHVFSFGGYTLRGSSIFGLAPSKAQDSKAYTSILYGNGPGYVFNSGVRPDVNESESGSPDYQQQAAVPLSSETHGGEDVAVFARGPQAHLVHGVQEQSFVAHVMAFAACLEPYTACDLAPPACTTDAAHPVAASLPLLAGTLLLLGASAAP
Consider `Cc1ccc(NC(=O)COC(=O)C2C3CC4OC(=O)C2C4C3)cc1Cl` (configuration not stated), for which the inhibition – broadly, the change of the read-out against control, counted positive when it falls – is 5.1% (inactive).
Under `CCOC(=O)N1CCC(NC(=O)CN2C(=O)COc3ccc(C(C)(C)C)cc32)CC1` stands -21.5% (inactive); under `Nc1nnc(SCC(=O)NCC(=O)Nc2ccc(F)c(F)c2F)s1`, -11.7% (inactive).
For `CC1(C)NC(=O)N(CCCCSc2ccc(Cl)cc2)C1=O`, the inhibition is -0.2% (inactive).
Under `CC(C)C[C@H](NC(=O)[C@@H]1O[C@H]1C(=O)O)C(=O)NCCCCN=C(N)N` stands 14.6% (inactive); under `CSc1ccc(S(=O)(=O)Nc2cccc(F)c2)cc1`, 7% (inactive).
Under `CC(C(=O)N1CCc2ccccc21)N(C)CC(=O)Nc1ccc(F)cc1` (configuration not stated) stands 22.6% (inactive); under `CC(=O)c1ccc(S(=O)(=O)Nc2ccc(-c3ccc4nncn4n3)cc2)cc1`, -1.5% (inactive).
Under `Cc1c(Cl)cccc1NC(=O)[C@@]1(CC(=O)O)CC(/C=C/c2ccccc2)=NO1` stands 11% (inactive).
Turning to `NC(N)=Nc1nc2ccc(Br)cc2c(=O)[nH]1`, the inhibition was -7.7% (inactive).
For `OCCC#Cc1ccc(CN2CCN(Cc3ccsc3)C(CCO)C2)cc1` (configuration not stated) the value was 12.2% (inactive); for `Cn1cnnc1Sc1ccc(S(C)(=O)=O)cc1[N+](=O)[O-]`, -11.6% (inactive); for `N#Cc1c(-c2ccc(F)cc2)cc(C2CC2)nc1SCC(=O)c1cccs1`, 10.2% (inactive).
Consider `Cc1ccc(-n2c(C)nnc2SCC(=O)NC2CC2)cc1`, for which the inhibition was -12.6% (inactive).
Under `C=CCn1c(=S)sc2c(=O)[nH]c(C)nc21` stands -10.3% (inactive); under `Cc1c(NC(=O)CN2C(=O)C(=O)N(Cc3ccccc3)C2=O)c(=O)n(-c2ccccc2)n1C`, 8.1% (inactive); under `COc1ccc(Nc2cc(=O)n(-c3ccccc3)c3c2c(=O)n(C)c(=O)n3C)cc1`, 3.3% (inactive).
Under `NC(=O)c1nsc(C(=O)N(CC(=O)NCc2ccc(F)cc2)Cc2ccco2)c1N` stands -10.8% (inactive); under `CC1O[C@@H](OC2C(O)C(C)O[C@H](OC(=O)[C@]34CCC(C)(C)C[C@H]3C3=CCC5[C@@]6(C)CC(O)C(O[C@@H]7OC(CO)C(O)[C@@H](O)[C@@H]7O)[C@@](C)(C(=O)O)C6CC[C@@]5(C)[C@]3(CO)CC4)C2O[C@H]2OC(C)[C@@H](O[C@@H]3OCC(O[C@@H]4OC(CO)C(O)[C@H](O)C4O)[C@@H](O)[C@@H]3O)[C@H](O)C2O)C(O)C(O)C1O` (some centres not stated), -8.3% (inactive); under `CC(C)(C)c1ccc(/C=C2\Oc3c(ccc(O)c3CN3CCN(CCO)CC3)C2=O)cc1`, 8.9% (inactive).
For `O=C(O)CCn1c(O)c(C=C2N=c3ccccc3=N2)sc1=S` the value was -32.1% (inactive).
Consider `CCCC1C(c2ccccc2)C(C#N)(C#N)C2(C#N)CC1(N)NC2=O` (configuration not stated), for which the inhibition is -3.9% (inactive).
For `CCOc1ccccc1NC(=S)N1CCN(c2cccc(C)c2C)CC1` the value was -5.2% (inactive); for `Cc1ccc(Cn2c(=N)c(S(=O)(=O)c3ccc(C)cc3)cc3c(=O)n4ccccc4nc32)cc1`, -7.4% (inactive); for `COC(=O)[C@H](C(C)C)n1c(C)c(C(C)=O)c(C(C)=O)c1C`, -6.9% (inactive).
Under `Cc1nc(-c2ccc(F)cc2)c(CC(=O)Nc2cc(S(=O)(=O)N3CCCCC3)ccc2C)s1` stands -13.3% (inactive); under `CN(C(=O)CSc1cccc[n+]1[O-])C1CCCCC1`, 2.3% (inactive).
Under `COc1ccccc1C(=O)N(C1=NC(C)CS1)c1ccc(Cl)cc1` (configuration not stated) stands -3% (inactive); under `O=C(CSc1nnc(CNC(=O)c2ccc(F)cc2)o1)Nc1ccc2c(c1)OCO2`, -13.1% (inactive).
Consider `CC(=O)Nc1ccc(S(=O)(=O)N2CCN(S(=O)(=O)c3cccs3)CC2)cc1`, for which the inhibition is 1.1% (inactive).
Under `Cn1c(=O)c2c(nc(N/N=C/c3cccs3)n2Cc2ccc(Br)cc2)n(C)c1=O` stands -142% (inactive).
Under `CS(=O)(=O)Nc1ccccc1C(=O)OCC(=O)NC1CC1` stands -0.7% (inactive); under `Cc1c(C=O)c2ccccn2c1C(=O)c1ccncc1`, 35.9% (active).
For `COc1ccc(N2CCN(C(=O)COC(=O)c3cccc(S(=O)(=O)Nc4ccccc4OC)c3)CC2)cc1` the value was 9.2% (inactive); for `CN1/C(=c2/s/c(=C3/C(=O)N(c4ccccc4)NC3=Nc3ccccc3)n(C)c2=O)C(C)(C)c2ccccc21`, 35% (active).
Regarding `CCCCc1ccc(NC(=S)N2CCCC(CO)C2)cc1` (configuration not stated), the inhibition is 7.5% (inactive).
For `Cc1cc(-c2nnc(SCC(=O)Nc3ccc(F)cc3)n2N)n[nH]1` the value was -8.7% (inactive); for `COC(=O)c1cc2c(ccn2C)n1C`, 15.7% (inactive).
For `COc1ccc(C2C(C#N)=C(N)N(c3ncn[nH]3)C3=C2C(=O)CCC3)cc1` (configuration not stated) the value was 6.9% (inactive); for `Cc1cccc(-c2nnc(SCC(=O)O)n2Cc2ccccc2)c1`, -16.7% (inactive); for `COc1ccc2c(c1OC)C(=O)N(c1ccc(O)cc1)C2`, -4.8% (inactive).
Under `COc1ccc(C(C#N)N2N=C(C)CC2(C)C)cc1` (configuration not stated) stands -6.2% (inactive).
